# From PubChem BioAssay (Tox21)
# Values joined by “and” are separate entries in the source; they are usually repeats but may differ in a detail not shown here. Equal entries are not always repeated. Inconclusive results are not listed. Where a call stands in place of a potency, no number is given. More than one record can exist for a structure, and the calls need not agree. Active and inactive are the calls of the source. Unless noted, the call rests on the fitted dose curve; in most records, active means well fitted curve in the direction sought with a large enough effect in the repeat runs; inconclusive means weak or mixed curves; inactive means no such curve, though single readings can be large; an effect the other way counts as inactive or inconclusive.
# Tests used:
# [1] = qHTS assay to identify small molecule antagonists of the peroxisome proliferator-activated receptor delta (PPARd) signaling pathway - cell viability counter screen (AID 743213); further: nearly all actives have a fitted effect of over 50% in size; further: potency means the concentration at half of the fitted maximal effect
# Summary of the method: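 HEK293H cells with the PPARd UAS-bla reporter, co-treated 17 h at 37 C with compounds and L165041 (300 nM final), were lysed with CellTiter-Glo. Luminescence indicated viable cell content.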
# [2] = molecular target: Peroxisome proliferator-activated receptor delta (Homo sapiens) (UniProt Q03181); assay: qHTS assay to identify small molecule antagonists of the peroxisome proliferator-activated receptor delta (PPARd) signaling pathway (AID 743215; active means well fitted inhibition curve with a large enough effect in the signal ratio in the repeat runs, not every such curve was filed as active; the % refers to the signal ratio;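 further: cells stimulated with agonist L165041 at 300 nM final during compound exposure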; further: potency means the concentration at half of the fitted maximal effect)
# Summary of the method: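 Here, a reporter line (HEK293H, beta-lactamase under a UAS) measures PPARd signaling. Compounds are tested against agonist L165041 at 300 nM final concentration over 17 h at 37 C, with fluorescence read after substrate.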
# [3] = qHTS assay to identify small molecule agonists of the farnesoid-X-receptor (FXR) signaling pathway - cell viability counter screen (AID 743218); further: nearly all actives have a fitted effect of over 45% in size; further: potency means the concentration at half of the fitted maximal effect
# Summary of the method: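 Quantitative HTS counter screen measuring ATP-based viability via CellTiter-Glo luminescence in HEK 293T cells carrying a UAS-driven beta-lactamase reporter, after 16 h compound exposure at 37 C.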
# [4] = molecular target: Vitamin D3 receptor (Homo sapiens) (UniProt P11473); assay: qHTS assay to identify small molecule agonists of the vitamin D receptor (VDR) signaling pathway (AID 743222; calls by dose curve)
# Summary of the method: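 Tox21 cell reporter format: VDR-bla line, 16 h compound exposure in 5% CO2 at 37C, then fluorescence intensity after 2 h with LiveBLAzer B/G FRET substrate.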
# [5] = qHTS assay to identify small molecule agonists of the vitamin D receptor (VDR) signaling pathway - cell viability counter screen (AID 743224); further: nearly all actives have a fitted effect of over 50% in size; further: potency means the concentration at half of the fitted maximal effect
# Summary of the method: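 CellTiter-Glo viability readout on VDR-bla cells, measured after 16 h of compound treatment at 37C in the same wells.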
# [6] = qHTS assay to identify small molecule antagonists of the vitamin D receptor (VDR) signaling pathway - cell viability counter screen (AID 743225); further: nearly all actives have a fitted effect of over 50% in size; further: potency means the concentration at half of the fitted maximal effect
# Summary of the method: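 Compounds were pinned onto VDR-bla HEK 293T cells together with 1-alpha,25-dihydroxyvitamin D3 at 3 nM final. After 16 h at 37C and 5% CO2 plus the reporter readout, cell viability was measured by CellTiter-Glo luminescence (30 min, room temperature).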
# [7] = molecular target: Bile acid receptor (Homo sapiens) (UniProt Q96RI1); assay: qHTS assay to identify small molecule agonists of the farnesoid-X-receptor (FXR) signaling pathway (AID 743220; active means well fitted activation curve with a large enough effect in the signal ratio in the repeat runs, not every such curve was filed as active; the % refers to the signal ratio)
# Summary of the method: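 FXR-UAS-bla HEK 293T cells carrying a UAS-driven beta-lactamase reporter were plated for 5 h at 37C/5% CO2, then exposed to DMSO-dissolved Tox21 10K compounds for 16 h at 37C. A LiveBLAzer B/G FRET substrate was loaded for 2 h at room temperature before fluorescence reading.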
# [8] = qHTS assay to identify small molecule antagonists of the farnesoid-X-receptor (FXR) signaling pathway - cell viability counter screen (AID 743221; active means well fitted cell-killing curve with a large enough effect in the repeat runs, not every such curve was filed as active; further: nearly all actives have a fitted effect of over 50% in size; further: potency means the concentration at half of the fitted maximal effect)
# Summary of the method: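 Here viability was scored by luminescence after CellTiter-Glo addition to wells already read for beta-lactamase. Prior treatment: compound plus CDCA (50 uM final), 16 h, 37 C, HEK 293T FXR-bla cells.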
# [9] = molecular target: Bile acid receptor (Homo sapiens) (UniProt Q96RI1); assay: qHTS assay to identify small molecule antagonists of the farnesoid-X-receptor (FXR) signaling pathway (AID 743217; active means well fitted inhibition curve with a large enough effect in the signal ratio in the repeat runs, not every such curve was filed as active; the % refers to the signal ratio)
# Summary of the method: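 Test compounds are pin-transferred onto FXR-bla HEK 293T cells, then chenodeoxycholic acid is added at 50 uM final. After 16 h at 37 °C, LiveBLAzer B/G substrate is applied for 2 h at room temperature and fluorescence read.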
# [10] = molecular target: Vitamin D3 receptor (Homo sapiens) (UniProt P11473); assay: qHTS assay to identify small molecule antagonists of the vitamin D receptor (VDR) signaling pathway (AID 743223; active means well fitted inhibition curve with a large enough effect in the signal ratio in the repeat runs, not every such curve was filed as active; the % refers to the signal ratio)
# Summary of the method: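 Inhibition of agonist-driven VDR signalling is scored in VDR-bla cells: 3 nM final 1alpha,25-dihydroxyvitamin D3 plus compound, 16 h at 37C, then beta-lactamase detection by FRET substrate fluorescence after 2 h.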
# Sequence of Vitamin D3 receptor (Homo sapiens) (P11473 whole entry, looked up): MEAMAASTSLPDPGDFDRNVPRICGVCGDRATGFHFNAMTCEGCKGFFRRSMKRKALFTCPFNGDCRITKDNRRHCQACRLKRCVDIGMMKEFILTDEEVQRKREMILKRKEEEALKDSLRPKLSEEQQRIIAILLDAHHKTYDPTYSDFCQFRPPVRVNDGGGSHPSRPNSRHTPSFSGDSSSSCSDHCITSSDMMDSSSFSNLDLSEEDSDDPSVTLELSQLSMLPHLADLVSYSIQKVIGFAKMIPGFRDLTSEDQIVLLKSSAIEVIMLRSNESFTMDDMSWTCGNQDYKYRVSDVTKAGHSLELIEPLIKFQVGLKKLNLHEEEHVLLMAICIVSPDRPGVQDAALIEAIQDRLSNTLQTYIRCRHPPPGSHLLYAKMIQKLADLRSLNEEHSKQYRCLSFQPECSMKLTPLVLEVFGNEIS
# Sequence of Bile acid receptor (Homo sapiens) (Q96RI1 whole entry, looked up): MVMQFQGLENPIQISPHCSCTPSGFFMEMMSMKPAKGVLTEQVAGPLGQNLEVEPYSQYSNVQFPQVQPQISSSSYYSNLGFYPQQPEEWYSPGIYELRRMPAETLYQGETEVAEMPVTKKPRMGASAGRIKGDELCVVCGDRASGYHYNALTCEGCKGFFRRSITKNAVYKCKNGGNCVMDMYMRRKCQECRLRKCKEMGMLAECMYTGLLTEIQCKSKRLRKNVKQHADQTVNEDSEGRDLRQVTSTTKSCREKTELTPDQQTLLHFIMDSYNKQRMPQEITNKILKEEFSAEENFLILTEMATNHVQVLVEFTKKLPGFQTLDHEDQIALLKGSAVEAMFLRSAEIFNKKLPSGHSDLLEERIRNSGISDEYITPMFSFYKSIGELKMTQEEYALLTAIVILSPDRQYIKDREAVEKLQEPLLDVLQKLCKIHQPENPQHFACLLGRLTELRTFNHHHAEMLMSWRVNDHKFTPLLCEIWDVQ
# Sequence of Peroxisome proliferator-activated receptor delta (Homo sapiens) (Q03181 whole entry, looked up): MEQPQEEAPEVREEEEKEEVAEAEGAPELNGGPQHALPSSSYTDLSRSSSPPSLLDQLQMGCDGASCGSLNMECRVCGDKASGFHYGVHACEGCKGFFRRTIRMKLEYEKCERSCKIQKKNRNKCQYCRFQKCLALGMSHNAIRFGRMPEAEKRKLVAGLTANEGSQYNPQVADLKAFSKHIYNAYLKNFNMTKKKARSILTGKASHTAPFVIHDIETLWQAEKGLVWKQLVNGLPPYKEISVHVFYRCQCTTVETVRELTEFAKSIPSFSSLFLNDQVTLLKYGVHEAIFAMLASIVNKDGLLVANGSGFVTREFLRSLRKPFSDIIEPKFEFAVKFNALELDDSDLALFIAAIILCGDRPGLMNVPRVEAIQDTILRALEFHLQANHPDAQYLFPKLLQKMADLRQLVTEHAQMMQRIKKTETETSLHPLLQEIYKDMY
Compound,Potency [1],Potency [2],Potency [3],Potency [4],Potency [5],Potency [6],Potency [7],Potency [8],Potency [9],Potency [10]
NC(=O)c1ccccc1N,inactive,inactive,inactive,inactive,inactive,inactive,–,–,–,–
O=C1NC2CCCCN2C12CCN(CCCN1c3ccccc3CCc3ccc(Cl)cc31)CC2 (stereo not given),26.6 µM (active),29.8 µM (active),–,inactive,inactive,23.9 µM (active),inactive,–,–,–
CCN(CC)CCNc1ccc(CO)c2sc3ccccc3c(=O)c12,13.3 µM (active),23.7 µM (active),13.3 µM (active),inactive,–,–,inactive,–,–,–
Clc1ccc(C(c2ccccc2Cl)C(Cl)Cl)cc1 (stereo not given),inactive,inactive,inactive,–,49 µM (active) and inactive,inactive,inactive,inactive,–,–
C[Si](C)(C)Cl,inactive,inactive,inactive,–,inactive,inactive,inactive,inactive,inactive,–
O=Cc1ccc(F)cc1,inactive,inactive,inactive,inactive,inactive,inactive,inactive,inactive,inactive,–
CCc1cccc(C)c1,inactive,inactive,inactive,inactive,inactive,inactive,inactive,inactive,inactive,inactive
CC1CCCCN1CCCOC(=O)c1ccc(OC2CCCCC2)cc1 (stereo not given),inactive,inactive,–,inactive,inactive,–,inactive,–,inactive,–
CC(C(O)c1ccccc1)N(C)CCOC(c1ccccc1)c1ccccc1 (stereo not given),33.5 µM (active),inactive,15 µM (active),inactive,–,–,inactive,–,–,inactive
O=C1Nc2ccc(Cl)cc2[C@@](C#CC2CC2)(C(F)(F)F)O1,inactive,inactive,inactive,inactive,inactive,–,–,–,–,–
SCCCCCCCCS,inactive,inactive,–,inactive,inactive,inactive,inactive,inactive,inactive,–
O[C@@H](c1cc(C(F)(F)F)nc2c(C(F)(F)F)cccc12)[C@H]1CCCCN1,8.41 µM (active),13.3 µM (active),–,–,21.1 µM (active),19 µM (active),inactive,26.6 µM (active),–,–
NC(=O)C(=O)N/N=C/c1ccc([N+](=O)[O-])o1,inactive,inactive,inactive,–,inactive,inactive,–,–,–,–
Cn1cnc2ncnc(N)c21,inactive,inactive,inactive,inactive,inactive,inactive,–,inactive,–,inactive
CCCCCCCCCCCC(=O)N(CC)CC,inactive,inactive,–,inactive,inactive,inactive,inactive,inactive,inactive,inactive
CC(C)=C1CC[C@@H](C)CC1=O,inactive,inactive,inactive,inactive,inactive,inactive,–,–,–,–
c1ccc(Nc2cccc3ccccc23)cc1,inactive,inactive,inactive,inactive,55.7 µM (active) and inactive,inactive,–,inactive,–,–
CC(CN(C)C)CN1c2ccccc2CCc2ccccc21 (stereo not given),29.8 µM (active),inactive,8.41 µM (active),inactive,–,inactive,inactive,–,inactive,–
O=C(O)CC(=O)O,inactive,inactive,inactive,inactive,inactive,inactive,–,inactive,–,–

Compound,Potency [1],Potency [2],Potency [3],Potency [4],Potency [5],Potency [6],Potency [7],Potency [8],Potency [9],Potency [10]
CN1[C@@H]2CC[C@@H]1CC(OC(=O)C(CO)c1ccccc1)C2 (stereo not given in full),inactive,–,–,–,–,–,–,–,–,–
C=CC(=O)OCCC#N,inactive,inactive,–,inactive,inactive,inactive,inactive,inactive,inactive,inactive
Oc1ccc(-c2ccccc2)c(Cl)c1,inactive,inactive,inactive,inactive,–,inactive,–,–,–,–
Cc1cccc(Br)c1,inactive,inactive,inactive,–,inactive,inactive,–,inactive,–,–
CCN(CC)CCOc1ccc(C(O)(Cc2ccc(Cl)cc2)c2ccc(C)cc2)cc1 (stereo not given),13.3 µM (active),29.8 µM (active),13.3 µM (active),–,–,23.9 µM (active),inactive,29.8 µM (active),–,–
NCCCCCCNCCCCCCN,inactive,inactive,inactive,inactive,inactive,inactive,inactive,inactive,inactive,–
C(=C/c1ccccc1)/c1ccccc1,inactive,inactive,inactive,inactive,inactive,inactive,inactive,inactive,inactive,inactive
CC(=O)Oc1ccc(C2(c3ccc(OC(C)=O)cc3)C(=O)Nc3ccccc32)cc1,inactive,inactive,inactive,–,inactive,inactive,–,inactive,–,–
Cc1cn[nH]c1,inactive,inactive,inactive,–,inactive,inactive,–,–,–,–
CC1(C)C(=O)N(Br)C(=O)N1Br,inactive,inactive,inactive,inactive,inactive,inactive,inactive,–,inactive,–
CN1[C@@H]2CC[C@H]1CC(OC(=O)C(CO)c1ccccc1)C2 (stereo not given in full),inactive,–,–,–,–,–,–,–,–,–
Nc1cc(Cl)c([N+](=O)[O-])cc1O,inactive,inactive,inactive,inactive,inactive,inactive,–,inactive,inactive,–
CCCCCCCC/C=C\CCCCCCCC(=O)OCCOC(=O)CCCCCCC/C=C\CCCCCCCC,inactive,inactive,–,inactive,inactive,inactive,inactive,inactive,inactive,–
CSc1ccc2c(c1)N(CCC1CCCCN1C)c1ccccc1S2 (stereo not given),21.8 µM (active) and 13.3 µM (active),26.6 µM (active),21.8 µM (active) and 16.8 µM (active),inactive,inactive and 26.6 µM (active),24.4 µM (active) and 23.9 µM (active),–,38.7 µM (active) and 29.8 µM (active),–,–
Cc1ccc(N)cc1O,inactive,–,–,–,–,–,–,–,–,–
CCCCNc1c(C(=O)OCC)c(C)nc2c1cnn2CC,inactive,inactive,inactive,inactive,inactive,inactive,–,inactive,–,–
CCCCOc1ccc(C(=O)CCN2CCCCC2)cc1,inactive,inactive,inactive,–,–,inactive,inactive,–,inactive,–
C[C@@H]1CC[C@H]2C(C)(C)[C@H]3C[C@@]12CC[C@@]3(C)O,inactive,inactive,–,–,–,inactive,inactive,inactive,inactive,–
CSc1c(Cl)c(Cl)c(Cl)c(Cl)c1Cl,inactive,–,–,inactive,–,inactive,inactive,inactive,–,–

Compound,Potency [1],Potency [2],Potency [3],Potency [4],Potency [5],Potency [6],Potency [7],Potency [8],Potency [9],Potency [10]
C=C1C(C)(C)[C@@]2(Cl)C(Cl)[C@]1(Cl)C(Cl)(Cl)C2(Cl)Cl (stereo not given in full),inactive,–,53.9 µM (active),inactive,38.2 µM (active),–,–,–,–,–
CCO[Si](CCCSSSSCCC[Si](OCC)(OCC)OCC)(OCC)OCC,inactive,–,inactive,inactive,–,–,–,–,–,–
NCCCC(O)(P(=O)(O)O)P(=O)(O)O,inactive,–,inactive,inactive,inactive,inactive,–,inactive,–,–
O=C(O)CCn1c2c(c3ccccc31)C[C@H](NS(=O)(=O)c1ccc(F)cc1)CC2,inactive,–,inactive,–,inactive,inactive,–,inactive,–,–
N#CSCSc1nc2ccccc2s1,4.9 µM (active),–,inactive,–,12.3 µM (active),15.5 µM (active),–,–,–,–
C=CC(=O)OCCOCC(CC)(COCCOC(=O)C=C)COCCOC(=O)C=C,36.1 µM (active),–,51 µM (active),–,64.3 µM (active),64.3 µM (active),–,51 µM (active),–,–
CCN(CC)CCOC(=O)C1(C2CCCCC2)CCCCC1,inactive,–,inactive,inactive,inactive,inactive,–,inactive,–,–
C[C@H]1O[C@@H](O[C@H]2[C@@H](O)C[C@H](O[C@H]3[C@@H](O)C[C@H](O[C@H]4CC[C@@]5(C)[C@H](CC[C@@H]6[C@@H]5C[C@@H](O)[C@]5(C)[C@@H](C7=CC(=O)OC7)CC[C@]65O)C4)O[C@@H]3C)O[C@@H]2C)C[C@H](O)[C@@H]1O,24.6 nM (active) and 13.6 nM (active),–,24.6 nM (active) and 12.2 nM (active),–,0.0174 µM (active),21.9 nM (active) and 13.6 nM (active),inactive,–,–,–
Oc1c(Br)cc(Br)c2cccnc12,3.35 µM (active),–,inactive,–,3.35 µM (active),–,–,–,–,–
CNCC[C@H](Oc1cccc2ccccc12)c1cccs1,5.31 µM (active),–,6.68 µM (active),–,11.9 µM (active),8.49 µM (active),–,11.9 µM (active),–,–
Cc1cccc(C)c1NC(=O)CN1CCN(CCCC(c2ccc(F)cc2)c2ccc(F)cc2)CC1,21.1 µM (active),–,26.6 µM (active),–,29.8 µM (active),23.9 µM (active),inactive,29.8 µM (active),–,–
O=C1NCCN1CCN1CCC(c2cn(-c3ccc(F)cc3)c3ccc(Cl)cc23)CC1,23.7 µM (active),–,23.7 µM (active),–,11.9 µM (active),16.9 µM (active),–,33.5 µM (active),–,–
CCC1(c2cnc[nH]2)Cc2ccccc2C1,inactive,–,inactive,–,inactive,inactive,–,inactive,–,–
CC(C)(C)c1cc(/C=C2\SC(=N)NC2=O)cc(C(C)(C)C)c1O,54.9 µM (active),–,43.6 µM (active),–,49 µM (active),43.6 µM (active),–,–,–,–
CC(C)(c1cc(Br)c(OCCO)c(Br)c1)c1cc(Br)c(OCCO)c(Br)c1,42.7 µM (active),–,19.1 µM (active),–,38 µM (active),–,inactive,–,–,–
CC(NCCC(c1ccccc1)c1ccccc1)c1ccccc1 (stereo not given),8.41 µM (active),–,–,inactive,23.7 µM (active),–,inactive,inactive,–,–
CCCCC(CC)COC(=O)c1ccc(O)cc1 (stereo not given),34.5 µM (active) and 38.9 µM (active),–,–,inactive,21.8 µM (active) and 49 µM (active),15.4 µM (active) and 38.9 µM (active),inactive,–,–,–
CCN=C1C=CC(=C(c2ccc(N(CC)CC)cc2)c2ccc(N(CC)CC)cc2)c2ccccc21,12.2 µM (active),–,6.88 µM (active),–,4.87 µM (active),19.4 µM (active),–,13.7 µM (active),–,–
